SMILES strings stand for the structures. About 83,000 compounds went through this panel and 20% of them were active in at least one assay; those are over-represented in the sample as a whole.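 Growth was measured after 48 h exposure to one concentration of compound in 96-well plates. Values under 10 count as active.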 Unmarked numbers belong to inactive results. Calls of active or inactive are those of the source.

Holding throughout (assay): NCI-60 one-dose screen, 48 h (100 = growth as untreated, 0 = no growth, -100 = all killed)
Conditions in all cases: 10 µM unless noted

Test [1] relates to SK-MEL-2 melanoma.
The subject of test [2] is EKVX NSCLC.
In test [3] the test system is SN12C renal.
For test [4], the system named is UO-31 renal.
In test [5] the test system is TK-10 renal.
The test system of test [6] is ACHN renal.
Test [7] deals with CAKI-1 renal.
For test [8], the system named is A498 renal.
In test [9] the test system is CCRF-CEM leukemia.
The subject of test [10] is MOLT-4 leukemia.
Test [11] has as its system SR leukemia.
The subject of test [12] is RPMI-8226 leukemia.
Test [13] deals with OVCAR-8 ovarian.
Test [14] has as its system OVCAR-5 ovarian.
For test [15], the system named is OVCAR-4 ovarian.
Test [16] concerns SK-OV-3 ovarian.
The subject of test [17] is IGROV1 ovarian.
The subject of test [18] is OVCAR-3 ovarian.
For test [19], the system named is HS 578T breast.
Test [20] has as its system NCI/ADR-RES ovarian.

`N[C@H]1CCC[C@@H]1NCCCCN1C(=O)c2cccc3cc([N+](=O)[O-])cc(c23)C1=O`: the growth was 84.2% in [1]; 73.2% in test [2]; 29.7% in [3]; 66% in [4]; 44.5% in test [5]; 22.4% in test [6]. The growth in [7] is 94.3%; in test [8], 62.6%; in test [9], 2.24% (active); in test [10], 0.264% (active); in test [11], -6.77% (active); in test [12], 58.3%. The growth is 37.1% in test [13]; 73.6% in test [14]; 44.5% in test [15]; 42.1% in test [16]; 34.5% in test [17]; 53% in test [18]. Further, the growth in test [19] was 65.4%; in test [20] it was 77%.
Take `Cc1ccnc(Nc2ccc([N+](=O)[O-])c(NCCN3CCOCC3)n2)c1`: the growth was 51.5% in [1]; 96.4% in [2]; 36.6% in test [3]; 34.2% in test [4]; 79.4% in test [5]; 38.6% in test [6]. The growth is 65.6% in test [7]; 24.9% in test [8]; 7.5% (active) in [9]; 11.7% in test [10]; 9.97% (active) in test [11]; 26.1% in test [12]. The growth in [13] was 34.8%; in [14] it was 99.1%; in test [15], 59.4%; in test [16] it was 62.1%; in [17], 28.4%; in test [18] it was 26.1%. Also, the growth in test [19] was 38.3%; in [20], 43.9%.
As to `CCCCNC(=O)c1cc([N+](=O)[O-])cc(C2CCCCC2)c1O`, the growth in [1] was 19.5%; in test [2], 33.6%; in test [3], 31.9%; in test [4] it was 24.8%; in test [5], 49.1%; in test [6] it was 61.5%. In addition, the growth in test [7] was 35.3%; in [8], 21.5%; in test [9], 36.5%; in [10], 27.1%; in test [11], 84.1%; in test [12], 17%. Further, the growth in test [13] is 43.9%; in test [14], 78.6%; in [15] it was 14.3%; in test [16] it was 40.3%; in test [17], 43.2%; in test [18], 23.1%. The growth is 48.3% in [19] and 49.6% in [20].
Take `COc1cc(/C=N/Nc2ccc(Br)cc2)cc(OC)c1OC`: the growth in test [1] is 73%; in [2], 63.9%; in test [3], 69.7%; in [4], 35%; in test [5], 97.2%; in test [6], 31.6%. The growth was 10.2% in [7]; 60% in [8]; 31.1% in test [9]; 44.1% in test [10]; 68.8% in test [11]; 58.4% in [12]. Further, the growth is 54.8% in test [13]; 68.4% in [14]; 51% in test [15]; 85.2% in [16]; 57.3% in test [17]; 63.3% in [18]. In addition, the growth in test [19] was 80%; in test [20] it was 57.2%.
For `C=C1CC[C@@H]2[C@](C)(COC(C)=O)[C@H](OC(C)=O)CC[C@@]2(C)[C@@H]1CC(Nc1ccc(S(=O)(=O)NC(C)=O)cc1)C1=CCOC1=O` (stereo not given in full), the growth is -7.41% (active) in test [1]; 57.5% in test [2]; 1.94% (active) in test [3]; -58.5% (active) in test [4]; 2.78% (active) in test [5]; -63.2% (active) in test [6]. Moreover, the growth was 30.3% in test [7]; 73.4% in [8]; -27.9% (active) in test [9]; 0.118% (active) in test [10]; 2.08% (active) in test [11]; -16.2% (active) in test [12]. The growth was -18.2% (active) in test [13]; -40.1% (active) in test [14]; 26.1% in test [15]; 67.3% in test [16]; -10% (active) in test [17]; -87.7% (active) in test [18]. Besides, the growth is 32.5% in test [19] and 11.9% in test [20].
With `CCN1C(=O)N(CC)C2C1NN=c1s/c(=C\c3ccc[nH]3)c(=O)n12` (stereo not given), the growth in test [1] is 23.4%; in test [2], 47.4%; in test [3] it was 39.2%; in [4] it was 39.2%; in test [5], 61.6%; in [6], 42.3%. Moreover, the growth in test [7] is 27.5%; in [8], -4.45% (active); in test [9], 4.06% (active); in [10], 20.4%; in test [11], 16.3%; in test [12] it was 15.5%. The growth in test [13] is 11.2%; in test [14] it was 22.2%; in test [15], 50.6%; in test [16] it was 27.1%; in [17], 28.8%; in test [18], -25.3% (active). Moreover, the growth in [19] is 7.95% (active); in [20], 8.11% (active).
`CCOC(=O)c1nn(CC(O)c2ccccc2)c(NC(=O)Nc2cccc(F)c2)c1C` (stereo not given): the growth in test [1] is 95%; in test [2], 101%; in test [3], 87.5%; in test [4] it was 90.1%; in test [5], 105%; in test [6] it was 107%. The growth was 101% in test [7]; 76.7% in [8]; 96.7% in test [9]; 99.2% in test [10]; 95.3% in [11]; 96.6% in test [12]. The growth was 91.4% in test [13]; 107% in test [14]; 94.8% in [15]; 107% in test [16]; 109% in test [17]; 102% in test [18]. Besides, the growth is 94.5% in test [19] and 106% in test [20].
`Nn1c(=O)c(=O)[nH]c2c(cnn2-c2ccccc2)c1=O`: the growth in [1] is 122%; in [2] it was 98.9%; in test [3], 105%; in test [4], 82.2%; in [5] it was 109%; in test [6], 105%. In addition, the growth is 94.3% in test [7]; 113% in test [8]; 108% in test [9]; 101% in test [10]; 94.5% in test [11]; 103% in test [12]. Further, the growth in test [13] is 97.3%; in test [14], 108%; in test [15], 118%; in [16] it was 102%; in test [17], 118%; in test [18], 107%. The growth was 111% in [19] and 106% in [20].

(Values after PubChem BioAssay (NCI).)
